According to PubChem BioAssay (NCATS):
“And” between values parts separate entries of the source, which are not always exact repeats. Identical values can stand only once. Inconclusive results are not listed. Entries that show only a call come without a potency. Unmarked numbers belong to inactive results. The source made the active and inactive calls. Calls come from the whole dose curve; as a rule, active = well fitted curve in the direction sought with a large enough effect; inconclusive = small, poorly fitted or top-dose-only effect, or another doubt; inactive = no such curve, though single readings can be large; an effect the other way counts as inactive or inconclusive. Peptide text beside a SMILES is read from it.

Assays:
[1] = target: Cytochrome P450 3A7 (Homo sapiens) (UniProt P24462); assay: Cytochrome P450 family 3 subfamily A member 7 (CYP3A7) small molecule antagonists: luciferase biochemical qHTS assay (AID 1963596); note: nearly all actives have a fitted effect of over 40% in size
Sequence of Cytochrome P450 3A7 (Homo sapiens) (P24462 whole entry, looked up): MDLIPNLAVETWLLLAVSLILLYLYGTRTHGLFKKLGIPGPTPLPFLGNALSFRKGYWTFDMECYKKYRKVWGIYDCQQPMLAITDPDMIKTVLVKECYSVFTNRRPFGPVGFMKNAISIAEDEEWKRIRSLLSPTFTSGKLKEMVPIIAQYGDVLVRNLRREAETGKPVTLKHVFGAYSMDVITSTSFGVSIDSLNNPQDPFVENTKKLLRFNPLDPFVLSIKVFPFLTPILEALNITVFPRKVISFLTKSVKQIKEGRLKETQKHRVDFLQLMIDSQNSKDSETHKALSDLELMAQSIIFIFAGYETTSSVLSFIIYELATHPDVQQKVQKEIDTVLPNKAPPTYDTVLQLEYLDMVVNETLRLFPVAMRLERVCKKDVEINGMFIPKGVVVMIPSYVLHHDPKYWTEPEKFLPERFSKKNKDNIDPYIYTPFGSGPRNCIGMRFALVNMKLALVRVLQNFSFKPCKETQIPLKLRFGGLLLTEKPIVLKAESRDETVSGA
Method in brief: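 Biochemical CYP3A7 activity measured with P450-Glo system: luciferin formed from proluciferin substrate in NADPH-driven reaction (1 h, room temperature) after 10 min compound preincubation. Signal in relative luminescence units.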

[2] = Viability qHTS for spleen associated tyrosine kinase inhibitor (SYKi) naive MV4-11 cells (AID 1963823); note: nearly all actives have a fitted effect of over 40% in size; note: potency is the fitted concentration of half-maximal effect
Method in brief: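 Seeding of 500 SYKi-naive MV4-11 cells per well onto pre-dispensed compounds preceded a 72 hr incubation at 37 C. Luminescent CellTiter-Glo signal, read after 10 min at room temperature, reflected viable cells.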

[3] = Viability qHTS for spleen associated tyrosine kinase inhibitor (SYKi) drug resistant MV4-11 cells (AID 1963824); note: nearly all actives have a fitted effect of over 35% in size; note: potency is the fitted concentration of half-maximal effect
Method in brief: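 SYK-inhibitor-resistant MV4-11 AML cells were seeded at 500 per well onto compound and cultured 72 hours (37 °C, 5% CO2). CellTiter-Glo was then added, and after 10 min at room temperature, luminescence gave viability.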

[4] = Quantitative highthroughput screen to assess conditional lethalithy of NOMO1 cells grown in RPMI1640 with untreated serum (RPMI+s) (AID 1963876); note: nearly all actives have a fitted effect of over 35% in size; note: potency is the fitted concentration of half-maximal effect
Method in brief: (§1)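 Each medium arm—HPLM with 10% dialyzed FBS, or RPMI1640 with 5 mM glucose and 10% untreated or dialyzed FBS—was screened against an 11-point, 3-fold compound titration for 48 h at 37 °C, with CellTiter-Glo luminescence as endpoint.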

[5] = Quantitative highthroughput screen to assess conditional lethalithy of NOMO1 cells grown in RPMI1640 with dialyzed fetal bovine serum (RPMI+ds) (AID 1963877); note: nearly all actives have a fitted effect of over 30% in size; note: potency is the fitted concentration of half-maximal effect; for Viability: series mostly up to about 46 µM
Method in brief: as §1

[6] = Quantitative highthroughput screen to assess conditional lethalithy of P12 Ichikawa cells grown in Human Plasma-Like Medium with dialyzed fetal bovine serum (HPLM+ds) (AID 1963879); conditions: Potency: viability; note: nearly all actives have a fitted effect of over 35% in size; note: potency is the fitted concentration of half-maximal effect; for Viability: series mostly up to about 46 µM
Method in brief: as §1

[7] = Quantitative highthroughput screen to assess conditional lethalithy of P12 Ichikawa cells grown in RPMI1640 with dialyzed fetal bovine serum (RPMI+ds) (AID 1963880); conditions: Potency: P12-Ichikawa viability; note: nearly all actives have a fitted effect of over 35% in size; note: potency is the fitted concentration of half-maximal effect
Method in brief: as §1

[8] = Quantitative highthroughput screen to assess conditional lethalithy of P12 Ichikawa cells grown in RPMI1640 with untreated serum (RPMI+s) (AID 1963881); conditions: Potency: viability; note: nearly all actives have a fitted effect of over 35% in size; note: potency is the fitted concentration of half-maximal effect; for Viability: series mostly up to about 46 µM
Method in brief: as §1

[9] = Quantitative highthroughput screen to assess conditional lethalithy of SEM cells grown in Human Plasma-Like Medium with dialyzed fetal bovine serum (HPLM+ds) (AID 1963882); note: nearly all actives have a fitted effect of over 35% in size; note: potency is the fitted concentration of half-maximal effect; for Viability: series mostly up to about 46 µM
Method in brief: as §1

[10] = Quantitative highthroughput screen to assess conditional lethalithy of SEM cells grown in RPMI1640 with unreated serum (RPMI+s) (AID 1963883); note: nearly all actives have a fitted effect of over 35% in size; note: potency is the fitted concentration of half-maximal effect
Method in brief: as §1

[11] = Quantitative highthroughput screen to assess conditional lethalithy of SEM cells grown in RPMI1640 with dialyzed fetal bovine serum (RPMI+ds) (AID 1963884); note: nearly all actives have a fitted effect of over 35% in size; note: potency is the fitted concentration of half-maximal effect; for Viability: series mostly up to about 46 µM
Method in brief: as §1

[12] = Cellular viability qHTS for adrenocortical cancer (ACC) cell line NCI-H295R (AID 1963990); note: nearly all actives have a fitted effect of over 60% in size; note: potency is the fitted concentration of half-maximal effect
Method in brief: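 Adrenocortical carcinoma cells, suspended at 300 000 cells/mL in serum-free DMEM plus ITS, rested overnight before pin transfer of compound. After two days' incubation, ATP-dependent luminescence was recorded and curve-fitted.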

[13] = Cellular viability qHTS for adrenocortical cancer (ACC) cell line SW-13 (AID 1963989); conditions: SW-13 ACC cells viability, CellTiter-Glo, 48 h; activity (max response): hits give low values; note: nearly all actives have a fitted effect of over 65% in size; note: potency is the fitted concentration of half-maximal effect;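 for activity (max response): cells grown in serum-free medium with ITS supplement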
Method in brief: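 IC50 and maximal-response values come from four-parameter logistic fits of titration data. SW-13 cells in serum-free medium received compounds (up to 46 uM final) for 48 h before CellTiter-Glo luminescence.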

[14] = Quantitative highthroughput screen to assess conditional lethalithy of NOMO1 cells grown in Human Plasma-Like Medium with dialyzed fetal bovine serum (HPLM+ds) (AID 1963878); note: nearly all actives have a fitted effect of over 35% in size; note: potency is the fitted concentration of half-maximal effect
Method in brief: as §1

Row | SMILES | Potency [1] | Potency [2] | Potency [3] | Potency [4] | Potency [5] | Potency [6] | Potency [7] | Potency [8] | Potency [9] | Potency [10] | Potency [11] | Potency [12] | activity (max response) [13] | Potency [14] | Potency [13]
1 | O=c1oc2c(O)c(O)cc3c(=O)oc4c(O)c(O)cc1c4c23 | inactive | inactive | inactive | inactive | inactive | inactive | inactive | inactive | inactive | inactive | inactive | inactive | – | – | –
2 | Cc1nnc(NS(=O)(=O)c2ccc(N)cc2)s1 | inactive | inactive | inactive | 9.35 µM (active) | 5.26 µM (active) | 7.43 µM (active) | 13.2 µM (active) | 8.33 µM (active) | – | – | inactive | inactive | -2.08% and -2.89% | – | –
3 | CCC(C)(Oc1ccc(C2(c3ccc(OC(C)(CC)C(=O)O)cc3)CCCCC2)cc1)C(=O)O (stereo unspecified) | inactive | inactive | inactive | inactive | inactive | – | inactive | inactive | – | – | inactive | inactive | -4.64% and -4.83% | inactive | –
4 | Cc1cn([C@H]2C[C@H](N=[N+]=[N-])[C@@H](CO)O2)c(=O)[nH]c1=O | inactive | inactive | inactive | 1.32 µM (active) | 1.87 µM (active) | 10.5 µM (active) | – | – | – | inactive | – | inactive | -7.12% | – | –
5 | CCOC(=O)c1ncn2c1CN(C)C(=O)c1cc(F)ccc1-2 | inactive | inactive | inactive | inactive | inactive | 3.72 µM (active) | – | – | – | – | – | inactive | 10.7% and 8.93% | 20.9 µM (active) | –
6 | Nc1nnc(-c2cccc(Cl)c2Cl)c(N)n1 | inactive | inactive | inactive | inactive | inactive | inactive | inactive | inactive | inactive | – | inactive | inactive | 1.68% and 0.0596% | – | –
7 | COc1cc(OC)c(C(=O)CCCN2CCCC2)c(OC)c1 | inactive | inactive | inactive | inactive | inactive | inactive | inactive | inactive | inactive | inactive | inactive | inactive | 9.88% and 2.45% | – | –
8 | NC1=N[C@H]2[C@H](CS[C@H]2CCCCC(=O)O)N1 | inactive | inactive | inactive | inactive | inactive | – | inactive | inactive | inactive | inactive | inactive | inactive | 13% | – | –
9 | O=C1CCC(N2C(=O)c3ccccc3C2=O)C(=O)N1 (stereo unspecified) | inactive | inactive | inactive | inactive | inactive | inactive | inactive | inactive | inactive | – | – | inactive | 13.3% and -15.2% | – | –
10 | COC(=O)[C@H](Cc1ccccc1)NC(=O)[C@@H](N)CC(=O)O (H-Asp-Phe-OMe) | inactive | inactive | inactive | inactive | inactive | inactive | – | inactive | inactive | inactive | inactive | inactive | 0.253% and -5.37% | inactive | –
11 | Fc1cc(-c2cccc3ncc(-c4cnn(C5CCNCC5)c4)nc23)cc(F)c1CN1CCOCC1 | inactive | 259 nM (active) and 372 nM (active) | 731 nM (active) and 833 nM (active) | 8.33 µM (active) | – | – | 16.6 µM (active) | – | 4.69 µM (active) | 2.64 µM (active) | – | 6.31 µM (active) | – | 3.32 µM (active) | 25.1 µM (active)
12 | O=C(O)c1cc(=O)c2c(OCC(O)COc3cccc4oc(C(=O)O)cc(=O)c34)cccc2o1 | inactive | inactive | inactive | inactive | – | inactive | inactive | inactive | inactive | inactive | inactive | inactive | 10.3% and -0.0262% | inactive | –
13 | O=C(Cc1ccc(-c2ccc(OCCN3CCOCC3)cc2)cn1)NCc1ccccc1 | inactive | 231 nM (active) and 93.4 nM (active) | 206 nM (active) and 105 nM (active) | – | – | 0.0332 µM (active) | 0.0372 µM (active) | 0.0372 µM (active) | 0.0264 µM (active) | 0.0264 µM (active) | 0.0296 µM (active) | 0.178 µM (active) | – | – | 0.199 µM (active)
14 | Nc1nc2c(ncn2COCCO)c(=O)[nH]1 | inactive | inactive | inactive | inactive | – | – | inactive | inactive | – | – | – | inactive | 1.46% and 4.77% | – | –
15 | O=C1NC(O)CCN1[C@@H]1O[C@H](CO)[C@H](O)[C@H]1O (stereo partly specified) | inactive | inactive | inactive | – | – | inactive | inactive | inactive | inactive | – | inactive | inactive | -1.6% | 20.9 µM (active) | –
